Source: PubChem BioAssay (NCATS)
Where “and” joins values, the source holds several entries; their conditions need not be identical. Identical values can stand only once. Results filed as inconclusive are left out. Calls of active or inactive are those of the source. Calls come from the whole dose curve; as a rule, active = well fitted curve in the direction sought with a large enough effect; inconclusive = small, poorly fitted or top-dose-only effect, or another doubt; inactive = no such curve, though single readings can be large; an effect the other way counts as inactive or inconclusive.

assay: qHTS Assay for Identifying Gametocytocidal Compounds (AID 743244); note: potency is the fitted concentration of half-maximal effect;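 for max response: % is set by controls: 0 for no effect and ±100 for the full control effect; actives lower the fluorescent signal which means gametocytes are killed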; conditions: P. falciparum 3D7 stage III-V gametocytes, alamarBlue, 72 h; max response: active compounds read low
Procedure, shortened: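 Stage III–V gametocytes of P. falciparum 3D7 were seeded at 20,000 cells/well onto pre-dispensed compounds. After 72 h, 37 °C, 5% CO2, alamarBlue was added for another 24 h.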

Compound | max response | Potency
O=C(CCCCC(=O)Nc1c(I)cc(I)c(C(=O)O)c1I)Nc1c(I)cc(I)c(C(=O)O)c1I | 35.4% (inactive) | –
O=C1[C@@H]2[C@H]3CC[C@H](C3)[C@@H]2C(=O)N1CCCCN1CCN(c2ncccn2)CC1 | 4.19% (inactive) | –
O=C(Nc1ccc(S(=O)(=O)N2CCOCC2)cc1)c1cc(Cl)ccc1NS(=O)(=O)c1ccc(Cl)s1 | 15.3% (inactive) | –
O=C1CC2(CCCC2)CC(=O)N1CCNCC1COc2ccccc2O1 (stereo not given) | 2.39% (inactive) | –
CN1C(=O)CC(C)(c2ccccc2)C1=O (stereo not given) | -8.12% (inactive) | –
CC(=O)OCC(=O)[C@@]1(O)[C@H](OC(C)=O)C[C@H]2[C@@H]3CCC4=CC(=O)C=C[C@]4(C)[C@@]3(F)[C@@H](O)C[C@@]21C | -5.18% (inactive) | –
CCN1CCN(c2cc(-c3ccc(F)cc3)c3c(n2)CCCCCC3)CC1 | 9.24% (inactive) | –
CCCCNc1ccc(C(=O)OCCN(CC)CC)cc1 | -4.4% (inactive) | –
Nc1ncnc2n[nH]c(Nc3ccc(F)cc3)c12 | 6.51% (inactive) | –
CCO[C@H](Cc1ccc(OCCc2ccc(OS(C)(=O)=O)cc2)cc1)C(=O)O | 6.84% (inactive) | –
O=C(CS(=O)Cc1ccco1)NC/C=C\COc1cc(CN2CCCCC2)ccn1 (stereo not given) | 9.57% (inactive) | –
C[C@H]1C[C@H]2[C@@H]3CCC4=CC(=O)C=C[C@]4(C)[C@H]3C(=O)C[C@]2(C)[C@@]1(O)C(=O)CO | -0.729% (inactive) | –
Cc1cccc(N(C)C(=S)Oc2ccc3c(c2)CCC3)c1 | 14.9% (inactive) | –
C[C@H](CN1CCCC1)C(=O)c1ccc(C(F)(F)F)cc1 | 15.3% (inactive) | –
CCCCCC1Nc2cc(C(F)(F)F)c(S(N)(=O)=O)cc2S(=O)(=O)N1 (stereo not given) | 13.4% (inactive) | –
O=C1OC2(c3ccccc31)c1cc(I)c(O)c(I)c1Oc1c2cc(I)c(O)c1I | -3.42% (inactive) | –
O=C(O)Cc1ccccc1Oc1ccc(Cl)cc1Cl | 10.5% (inactive) | –
CCCCCCCCCCCC[N+](C)(C)Cc1ccccc1 | – | 5.01 µM (active)
Cn1cnc2c(NCc3ccccc3)nc(NCCO)nc21 | 11.6% (inactive) | –
COc1c(N2C[C@@H]3CCCN[C@@H]3C2)c(F)cc2c(=O)c(C(=O)O)cn(C3CC3)c12 | 11.5% (inactive) and 6.91% (inactive) | –

assay: qHTS assay for measurement of the activity of small molecule inhibitors on Zika virus induced Caspase-3 activity in human astrocytoma cells (AID 1224859); conditions: SNB-19 ZIKV-induced caspase-3/7, luminescence, 6 h; series mostly up to 45.7 µM; activity change, negative = inhibition: at the top concentration;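 note: plate controls were ZIKV-infected untreated cells for no effect and uninfected cells for full effect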
Procedure, shortened: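 Compound added 1 h pre-infection; ZIKV 2 FFU/cell on SNB-19 cells, 6 h, 37 C/5% CO2. Caspase-Glo 3/7 luminescence; values as % inhibition of ZIKV-induced caspase activity.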

Compound | activity change, negative = inhibition
O=C(CCCl)NCc1ccccc1 | 3.48% (inactive)
O=C(CCCCC(=O)Nc1c(I)cc(I)c(C(=O)O)c1I)Nc1c(I)cc(I)c(C(=O)O)c1I | -2.43% (inactive)
O=C(Nc1ccc(S(=O)(=O)N2CCOCC2)cc1)c1cc(Cl)ccc1NS(=O)(=O)c1ccc(Cl)s1 | 5.12% (inactive)
CCCc1ncc(C(=O)O)s1 | -16.1% (inactive)
O=C1CC2(CCCC2)CC(=O)N1CCNCC1COc2ccccc2O1 (stereo not given) | 6.15% (inactive)
CN1C(=O)CC(C)(c2ccccc2)C1=O (stereo not given) | -1.41% (inactive)
CC(=O)OCC(=O)[C@@]1(O)[C@H](OC(C)=O)C[C@H]2[C@@H]3CCC4=CC(=O)C=C[C@]4(C)[C@@]3(F)[C@@H](O)C[C@@]21C | 1.31% (inactive)
CCN1CCN(c2cc(-c3ccc(F)cc3)c3c(n2)CCCCCC3)CC1 | -23.5% [at 20.5 µM] (inactive)
CCCCNc1ccc(C(=O)OCCN(CC)CC)cc1 | 7.56% (inactive)
Nc1ncnc2n[nH]c(Nc3ccc(F)cc3)c12 | -2.73% (inactive)
CCCC(CCC)(C(=O)OCC)C(=O)OCC | -9.56% (inactive)
CCO[C@H](Cc1ccc(OCCc2ccc(OS(C)(=O)=O)cc2)cc1)C(=O)O | 1.26% (inactive)
Fc1ccc(C(c2ccc(F)cc2)N2CCNCC2)cc1 | 14.1% (inactive)
O=C(CS(=O)Cc1ccco1)NC/C=C\COc1cc(CN2CCCCC2)ccn1 (stereo not given) | 4.56% (inactive)
O=C1CCCc2c(O)cccc21 | 4% (inactive)
C[C@H]1C[C@H]2[C@@H]3CCC4=CC(=O)C=C[C@]4(C)[C@H]3C(=O)C[C@]2(C)[C@@]1(O)C(=O)CO | 1.52% (inactive)
Cc1cccc(N(C)C(=S)Oc2ccc3c(c2)CCC3)c1 | 2% (inactive)
CCCCC(=O)OCC(=O)[C@H]1[C@H](C)C[C@H]2[C@@H]3C[C@H](F)C4=CC(=O)C=C[C@]4(C)[C@@]3(F)[C@@H](O)C[C@@]21C | -0.154% (inactive)

Compound | activity change, negative = inhibition
CCCCOC(=O)CCCCCCCCC(=O)OCCCC | -20.8% (inactive)
CC(C)(C)C1CCC(CC2=C(O)c3ccccc3C(=O)C2=O)CC1 (stereo not given) | -1.13% (inactive)
C[C@H](CN1CCCC1)C(=O)c1ccc(C(F)(F)F)cc1 | -8.85% (inactive)
CCCCCC1Nc2cc(C(F)(F)F)c(S(N)(=O)=O)cc2S(=O)(=O)N1 (stereo not given) | -2.31% (inactive)
C[C@H]1NCc2cc(-c3ccc4c(=O)c(C(=O)O)cn(C5CC5)c4c3OC(F)F)ccc21 | -10.4% [at 20.5 µM] (inactive)
COC(=O)/C=C\C(=O)OC | -5.52% (inactive)
CCCOc1ccc2c(c1)CC[C@@H]1[C@@H]2CC[C@]2(C)C(OC)CC[C@@H]12 (stereo not given in full) | -2.39% (inactive)
CCCCN(CCCC)C(C(N)=O)c1ccc(OC)cc1 (stereo not given) | 6.2% (inactive)
O=C1OC2(c3ccccc31)c1cc(I)c(O)c(I)c1Oc1c2cc(I)c(O)c1I | -7.42% (inactive)
O=C(O)Cc1ccccc1Oc1ccc(Cl)cc1Cl | 1.64% (inactive)
Cn1cnc2c(NCc3ccccc3)nc(NCCO)nc21 | -7.89% (inactive)
COc1c(N2C[C@@H]3CCCN[C@@H]3C2)c(F)cc2c(=O)c(C(=O)O)cn(C3CC3)c12 | -10.3% (inactive)
C=C(C)C(=O)OCC(O)CO (stereo not given) | 16.6% (inactive)
CC(C)C(=O)Nc1cccc(C2CN3CCSC3=N2)c1 (stereo not given) | 0.902% (inactive)
COC(=O)c1cc(Cl)c(NC(C)=O)cc1OC | 2.34% (inactive)
CCOC(=O)C(=O)CCCCCCl | -9.12% (inactive)
Nc1cccc2c(N)cccc12 | -10.7% [at 92.8 µM] (inactive)
